System: PRMT1 (protein arginine N-methyltransferase 1)
Experiment: small molecules binding arginine methyltransferase PRMT1 – biochemical, small-molecule microarray, 635 nm fluorescence, primary screen (AID 1088);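 further: binding of Prmt1 protein to compounds spotted on small-molecule microarray slides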
Conditions: higher = more signal

Point of comparison: `COc1ccc([Si](C)(C)[C@@H]2[C@@H](CC(=O)N3Cc4ccccc4C[C@H]3CO)O[C@]3(C(=O)N(Cc4cccc(N5CCC5=O)c4)c4ccccc43)[C@H]2C)cc1`, composite z-score 1.55. Against it:
- CCCCN1CC=CC23O[C@@H]4/C=C\CCCOC(=O)C4[C@H]2C(=O)N(CCCCCO)[C@@H]3C1=O (stereo not given in full) — lower, -1.13
- O=C(O)[C@@]1(CCS(=O)(=O)c2ccccc2)N=C(c2ccc(OCCCO)cc2)O[C@H]1c1ccccc1 — lower, 1.07
- O=C1OCCC=C[C@H]2OC34C=CCN(c5ccc(Cl)cc5)C(=O)[C@H]3N(CCCO)C(=O)[C@@H]4C12 (stereo not given in full) — lower, -0.827
- CCCCCCCCCCC(O)C1C=CC2C(=O)NC(=O)C2N1Nc1ccc(Cl)cc1Cl (stereo not given) — lower, 0.355
- C=CCC(OC(C)=O)[C@@H]1[C@@H](N(Cc2ccc(-c3ccccc3)cc2)C(=O)Cc2ccc(F)cc2)c2cc(OCCCO)ccc2N1C(=O)c1ccc2ccccc2c1 (stereo not given in full) — lower, 0.688
- COCC(=C=CC[C@H](O)c1cccc(OCCO)c1)C[C@H](O)c1cc(Cl)cc(Cl)c1O — lower, 1.54
- Cc1ccc(/C=C/C=O)cc1 — lower, -0.379
- C=C(CCCC)/C(=C/C[C@H](OC(C)=O)c1ccc(OCCO)cc1)c1cnc2ccccc2c1 — lower, 1.53
- COc1cc2c(cc1O)C=[N+](Cc1cc3c(cc1Br)OCO3)CC2 — lower, 0.168
- CCCCCCc1nc(-c2ccc(-c3ccc(Cl)c(Cl)c3)o2)c(C)c2c1[Si](C(C)C)(C(C)C)OC2 — lower, 0.337
- COCCCNC(=O)[C@]1(Cc2ccccc2)N=C(c2ccc(OCCCO)cc2)O[C@@H]1c1ccccc1CN=[N+]=[N-] — the same, 1.55
- [N-]=[N+]=Nc1ccccc1C[C@@]1(C(=O)N2CCCCC2)N=C(c2ccc(OCCCO)cc2)O[C@@H]1c1ccccc1 — lower, 1.14
- C=CCN(Cc1ccccc1)C(=O)C(c1cccs1)N(C(=O)/C=C\C(=O)O)c1ccc(CCOCCO)cc1 (stereo not given) — lower, -0.133
- [N-]=[N+]=NCc1ccccc1[C@H]1OC(c2ccc(OCCCO)cc2)=N[C@@]1(Cc1ccccc1)C(=O)N1CCCCC1 — the same, 1.55
- CC(C)(C)OC(=O)CC[C@]1(C(=O)NCCN2CCOCC2)COC(c2ccc(OCCCO)cc2)=N1 — lower, 1.47
- COC(=O)[C@@]1(Cc2ccc(OC)cc2)[C@H]2c3cc(C(=O)N4CCCC4)n(CCCNc4ncc(C(F)(F)F)cc4Cl)c3C[C@H]2CN1C(=O)c1ccccc1 — lower, 0.0457
- COCCOC(=O)N1C(=O)[C@@]2(c3ccccc31)[C@H](C(N)=O)[C@H]1C(=O)O[C@H](c3ccccc3)[C@H](c3ccccc3)N1[C@@H]2c1ccc(O)cc1 — lower, 1.38
- CC(=O)NCCCC[C@@H]1NC(=O)[C@H]2C[C@@H](C(=O)NCCCCCNC(=O)CS)[C@@H](c3ccc(O)cc3)N2C1=O — lower, 0.524
- CCOc1ccc(N2C(=O)CSC2c2cccc([N+](=O)[O-])c2)cc1 (stereo not given) — lower, 0.971
- COc1ccc(C(=O)Nc2ccc(CN3C(=O)[C@]4(O[C@H](CC(=O)N5CCC[C@H]5CO)[C@@H]([Si](C)(C)c5ccc(OC)cc5)[C@@H]4C)c4ccccc43)cc2)cc1 — lower, 1.54
- C=C(CCCC)C(=O)CC[C@H](OC(=O)c1cccnc1)c1ccc(OCCO)cc1 — lower, 0.417
- COC(=O)c1c(CC[C@@H](CO)NC(=O)NCCc2c[nH]c3ccccc23)oc(C(=O)Cc2ccccc2)c1C(=O)OC — lower, 0.578
- COC(=O)C(CC#Cc1ccc2c(c1)[C@]1(C(=O)N2)[C@H](c2ccccc2OCCO)N2[C@H](c3ccccc3)[C@H](c3ccccc3)OC(=O)[C@H]2[C@@H]1C(=O)O)C(=O)OC — higher, 1.57
- CN(C)CCCC[C@@H]1NC(=O)[C@H]2C[C@@H](C(=O)NCCCCCN)[C@@H](c3cccc(OCCO)c3)N2C1=O — lower, 1.54
